Laboratory results reported in the supplement of paper PMC11417369.
± gives the standard deviation of the averaged measurements. Whole data set: some 25,000 sequences, median “ln(normalized median fluorescence intensity)” near 10, cut for the highest 2% near 12. The entries come from a sample that favours the highest values as a whole.

test system: PfAP2-G AP2 domain (GST-tagged); test: gcPBM binding intensity (ln(normalized median fluorescence intensity)); higher = stronger DNA binding
Outline: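 Using an Agilent 4 × 180k array, primer-extended double-stranded 36-bp intergenic genomic probes and negative controls were exposed for 1 h to GST-fused P. falciparum DNA-binding domains expressed in E. coli. Binding was carried out in 1× PBS with 1% milk, 0.2 mg/ml BSA, 0.5% salmon testes DNA and 0.03% Triton X-100, and protein was detected with Alexa488 anti-GST antibody and a 488 nm scan. Binding intensity is the highest Masliner-normalised natural-log median intensity across replicate spots of either probe orientation.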

Row | Sequence | gcPBM binding intensity (ln)
1 | AATAAATATATATTCACACACAAACATATATATATA [CACACA_site4023] | 10.1 ± 0.45
2 | TAAAATAAAAAAGTAGTACACACTTCACGATATTTT [CACACA_site3896] | 11.6 ± 0.91
3 | ATGTTTTATAAAAGGCGTACACATATGCTTAAGTAA [XGTACX_site6232] | 11.8 ± 0.94
4 | TGTTCTAATATTTGTTGTACATTTACATTTCTCTCT [XGTACX_site2585] | 11.1 ± 0.56
5 | TATTAAGTATTTTACGTACACACTTATAAATGTACA [CACACA_site3885] | 11.7 ± 0.82
6 | AAATATTTTGCATACACATGCAAATATTTTTTACAT [TGCATGCA_site554] | 9.8 ± 0.11
7 | TATTAAAAATGTTAAGTGCAAAAATAAAAATTGTGG [GTGCAC_site9854] | 10.2 ± 0.17
8 | GAGAAAAGGAAATTCACACATATAAAGAAAGATCTA [CACACA_site5420] | 9.865 ± 0.064
9 | AAAGATAAAATATATACACACACATAAATACGTACA [CACACA_site8275] | 11.3 ± 0.88
10 | TATTTCTGATTATTTTGTACACATTATATATAATGC [XGTACX_site6990] | 11.2 ± 0.83
11 | GAAAACAAAATGGTAACACACAAATGTAAATAGTAT [CACACA_site2113] | 10.14 ± 0.064
12 | GTTATTAAAAACGGGTGTACACATATATAAATATAT [XGTACX_site1234] | 11.6 ± 0.86
13 | TGTTTATTTTTAAAAAGTACATATTTAAAAAACTTC [XGTACX_site271] | 11.4 ± 1
14 | AATATATATAATAATTGTACAATACGTATGTTATAT [XGTACX_site8745] | 11 ± 0.54
15 | AATATAAATAAAAAATTGATTTCTTTAAAAAGGTAT [CACACA_negctrl_site1038] | 9.67 ± 0.18
16 | ACAAAATTTACAAAATGTACAAAGTATGTGTTTTAT [XGTACX_site6462] | 10.7 ± 0.36
17 | TTTGTTAATATAAAAACACACAAAAATAACATAAAA [CACACA_site2619] | 10.2 ± 0.22
18 | AAATTTTAATTAGACTGTACACATTTTAGAATAATT [XGTACX_site4819] | 11.6 ± 0.92
19 | TTACCTCTTTGAAATATACACACTAAACATATCAAC [CACACA_site2455] | 10.1 ± 0.13

Row | Sequence | gcPBM binding intensity (ln)
20 | AGGTGCAAAAATAAAACATGCAAAAATAAAAATGAA [TGCATGCA_site502] | 10.07 ± 0.028
21 | TCTTATGATGGAATGTTAAATATTACATTTTGTTTA [TGCATGCA_negctrl_site503] | 9.51 ± 0.22
22 | ATATAATAATATTATACATGCAAAATATGTTCTTCA [TGCATGCA_site115] | 9.795 ± 0.049
23 | AAAAGAAAAAAAAGTACACACATGTATATTAAGCGT [CACACA_site5402] | 11.5 ± 0.83
24 | CTTATTTCCTTTTGTAGTACCTTATAATATATATAA [XGTACX_site8873] | 11.3 ± 0.69
25 | ACTTGTAAGAAACACACACACACACCCATATATATA [CACACA_site796] | 10.2 ± 0.14
26 | AAACAAAAGGAAAACATATATATATTAAATGTATAT [CACACA_negctrl_site1663] | 9.64 ± 0.33
27 | ATACGCACACATATATGTACATATTGTATATATATA [XGTACX_site3962] | 11.2 ± 0.71
28 | GTAAACAATTATGAACGTACATAAAATAAATGAACA [XGTACX_site7159] | 11.3 ± 0.85
29 | GTTTTTTATAATTGTAGTACAAGAAGATATTTTTAT [XGTACX_site5443] | 11.5 ± 0.86
30 | GGTAGTTATTATCTCCGTACTTATAAAGAAAAAAGG [XGTACX_site4674] | 10.9 ± 0.63
31 | AATAATATTTAATACGCACACAATAATAATATAAAA [CACACA_site1763] | 10.4 ± 0.32
32 | AAAAAAAAAATTAAAAGTACAGAAAATAAATAAATA [XGTACX_site7470] | 11.4 ± 0.82
33 | TTCCCCCCCAGACACACACACACATACATACCACAT [CACACA_site2305] | 11.8 ± 0.84
34 | TAATATTTATAAAATAGTACACAGAAAAAGCATTTT [XGTACX_site8948] | 11.4 ± 0.88
35 | GAAAAAAATGAAATTAGTACTTATCTTAAATTTTTA [XGTACX_site1018] | 10.8 ± 0.47
36 | GAGTTAATATTTAAAAGTACAAGATGAATGTAAAAA [XGTACX_site5810] | 11.3 ± 0.78
37 | AAAAAAAAAAAAAAAACACACATATATGTATATATA [CACACA_site3276] | 10 ± 0.27
38 | TATTCATATTTAAAGGTGCAATATTTATTTTGTACA | 10.2 ± 0.18

Row | Sequence | gcPBM binding intensity (ln)
39 | TATACAAAATATTTTACACACACATATATATACATA [CACACA_site2616] | 10.01 ± 0.057
40 | AATATTTTTAATTAATGTACATATTTATTATATAAA [XGTACX_site5112] | 11.2 ± 0.76
41 | AAAATAAAATAAAATACACACATACATACATACAAA [CACACA_site5366] | 10.01 ± 0.028
42 | CCTCCCATTTTTACACGTACACATTTAAAATAGACT [XGTACX_site5640] | 11.7 ± 1.1
43 | GATATATGTATAATAACGCACACTACAAAAATAAAA [CACACA_site2100] | 10.3 ± 0.33
44 | AATGTACAAATACGTACACACATATTTATATTTATA [CACACA_site6833] | 11.6 ± 0.99
45 | TCTTCACCACGTGGAAGTACATAAAAAGATACACAA [XGTACX_site4747] | 11.4 ± 0.93
46 | TTGTTAATATGATAAAAGAGGAATATTCTCTTCCTA [GTGCAC_negctrl_site659] | 9.48 ± 0.14
47 | GTATGTATATATGTATGTACTTATGTATCATTATTA [XGTACX_site2438] | 11.2 ± 0.83
48 | AAGATATGTACTAATACACACACATATATATATATA [CACACA_site8249] | 11.2 ± 0.79
49 | TATATATATTTATACACACAAACATAATACTACTTA [CACACA_site2022] | 10.3 ± 0.22
50 | CATATTAAGATGTGTACACATTTTTATTTTTTTTTT [CACACA_site4425] | 11.6 ± 0.93
51 | TCTTATTTTTTTATATATACAAAGTTTTATATATAT [GTGCAC_negctrl_site314] | 9.915 ± 0.049
52 | AGAAATTAATCGAGGTGTACGTACATCCAAATATAT [XGTACX_site7650] | 11.8 ± 1.2
53 | AACAGATAAAAGGGTACACACATATATACATGTACA [CACACA_site225] | 11.6 ± 0.88
54 | TCATATTTCCATAGGAGTACATAAAAAAAATAATAT [XGTACX_site7601] | 11.7 ± 1.2
55 | ATACACACTTAAAAAAGTACTTAACTACATGAATTG [XGTACX_site1203] | 11.1 ± 0.59
56 | TATATTGCAAAAAGTACACACATAAATAAATACATA [CACACA_site6589] | 11.6 ± 1.1
57 | AAATTTAGTAAAAAATGTACGTAAAATGTAAAATAT [XGTACX_site1314] | 11.5 ± 0.73
